Test results published in PubChem BioAssay (NCATS).
Results filed as inconclusive are left out. A call without a number means that no potency is given here. The source made the active and inactive calls. Unless noted, the call rests on the fitted dose curve; in most records, active means well fitted curve in the direction sought with a large enough effect in the repeat runs; inconclusive means weak or mixed curves; inactive means no such curve, though single readings can be large; an effect the other way counts as inactive or inconclusive.

Columns and labels:
[1] = target: Calcium and integrin-binding protein 1 (Homo sapiens) (UniProt Q99828); assay: Primary qHTS for Identification of Calcium Integrin Binding Protein 1 (CIB1) Competitor (AID 1508620; active means well fitted curve in the direction sought with a large enough effect; an effect the other way counts as inactive or inconclusive;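 further: GST tagged CIB1 binding a fluorescein labelled alphaIIb integrin peptide tracer; top concentration of the series differs between compounds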); details: CIB1-GST / FITC-alphaIIb peptide fluorescence polarization; series mostly up to 114 µM
Summary of the method: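 Fluorescence polarization competition: GST-tagged CIB1 (1 uM final) preincubated with compound 15 min at room temperature, then FITC-labelled alphaIIb peptide (100 nM final) added. After 15 min at room temperature, polarization read at Ex 480/Em 540.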

[2] = target: Cytochrome P450 2D6 (Homo sapiens) (UniProt P10635); assay: Cytochrome P450 family 2 subfamily D member 6 (CYP2D6) small molecule antagonists: luciferase biochemical (cell-free) qHTS assay (AID 1645840); details: P450-Glo CYP2D6 enzyme, luciferin luminescence, 1 h; series mostly up to 57.4 µM; further: nearly all actives have a fitted effect of over 55% in size; further: potency means the concentration at half of the fitted maximal effect
Summary of the method: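 P450-Glo luminescent screen: recombinant CYP2D6 enzyme–proluciferin substrate mix preincubated with compound 10 min at room temperature, then NADPH regeneration added for 1 h at room temperature. Detection reagent added for 20 min; luciferin light read as relative luminescence units.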

[3] = target: Cytochrome P450 3A4 (Homo sapiens) (UniProt P08684); assay: Cytochrome P450 family 3 subfamily A member 4 (CYP3A4) small molecule antagonists: luciferase qHTS assay (AID 1645841); details: P450-Glo CYP3A4 enzyme assay, luciferin luminescence; series mostly up to 57.4 µM; further: nearly all actives have a fitted effect of over 45% in size
Summary of the method: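 P450-Glo CYP3A4 enzyme with proluciferin substrate preincubated 10 min with compound at room temperature, then NADPH regeneration 1 h. Luciferin detection reagent added for 20 min; luminescence recorded. Ketoconazole positive control.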

[4] = Primary qHTS for inhibitors of nuclear receptor binding SET domain protein 2 (NSD2) in an isogenic RCH-ACV NSD2 p.E1099K mutant (9B) (AID 1645876; active means well fitted curve in the direction sought with a large enough effect; an effect the other way counts as inactive or inconclusive; further: nearly all actives have a fitted effect of over 70% in size; further: potency means the concentration at half of the fitted maximal effect); details: RCH-ACV NSD2 E1099K (9B) viability, CellTiter-Glo, 72 h; series mostly up to 44.9 µM
[5] = Primary qHTS for inhibitors of nuclear receptor binding SET domain protein 2 (NSD2) in an RCH-ACV wild type WT cells (2C) (AID 1645877; active means well fitted curve in the direction sought with a large enough effect; an effect the other way counts as inactive or inconclusive; further: nearly all actives have a fitted effect of over 70% in size; further: potency means the concentration at half of the fitted maximal effect); details: RCH-ACV (leukaemia line) NSD2 WT (2C) viability, CellTiter-Glo, 72 h; series mostly up to 44.9 µM
[6] = target: Cytochrome P450 2C9 (Homo sapiens) (UniProt P11712); assay: Cytochrome P450 family 2 subfamily C member 9 (CYP2C9) small molecule antagonists: luciferase biochemical (cell-free) qHTS assay (AID 1645842); details: P450-Glo CYP2C9 enzyme assay, luciferin luminescence; series mostly up to 57.4 µM; further: nearly all actives have a fitted effect of over 55% in size; further: potency means the concentration at half of the fitted maximal effect
Summary of the method: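 Luminescence, after 20 min with luciferin detection reagent, reflected CYP2C9 turnover during a 1 h NADPH-driven reaction at 37C. Enzyme-substrate mix contained 0.4% bovine serum albumin and was preincubated with compound 10 min at room temperature.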

Cytochrome P450 2D6 (Homo sapiens), sequence (P10635 whole entry, looked up): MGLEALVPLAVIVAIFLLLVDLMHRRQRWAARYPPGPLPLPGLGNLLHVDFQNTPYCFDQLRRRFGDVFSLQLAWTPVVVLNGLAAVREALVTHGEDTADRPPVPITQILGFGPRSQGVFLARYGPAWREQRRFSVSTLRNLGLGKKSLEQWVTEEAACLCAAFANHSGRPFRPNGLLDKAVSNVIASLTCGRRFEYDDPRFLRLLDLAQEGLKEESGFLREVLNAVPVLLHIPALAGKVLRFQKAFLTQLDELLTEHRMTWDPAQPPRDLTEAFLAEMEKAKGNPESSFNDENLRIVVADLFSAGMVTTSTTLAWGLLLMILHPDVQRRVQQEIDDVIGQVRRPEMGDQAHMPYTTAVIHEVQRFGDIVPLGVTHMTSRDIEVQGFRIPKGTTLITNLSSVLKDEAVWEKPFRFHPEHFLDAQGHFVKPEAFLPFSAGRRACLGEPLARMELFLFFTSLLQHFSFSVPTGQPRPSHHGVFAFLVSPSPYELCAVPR
Cytochrome P450 2C9 (Homo sapiens), sequence (P11712 whole entry, looked up): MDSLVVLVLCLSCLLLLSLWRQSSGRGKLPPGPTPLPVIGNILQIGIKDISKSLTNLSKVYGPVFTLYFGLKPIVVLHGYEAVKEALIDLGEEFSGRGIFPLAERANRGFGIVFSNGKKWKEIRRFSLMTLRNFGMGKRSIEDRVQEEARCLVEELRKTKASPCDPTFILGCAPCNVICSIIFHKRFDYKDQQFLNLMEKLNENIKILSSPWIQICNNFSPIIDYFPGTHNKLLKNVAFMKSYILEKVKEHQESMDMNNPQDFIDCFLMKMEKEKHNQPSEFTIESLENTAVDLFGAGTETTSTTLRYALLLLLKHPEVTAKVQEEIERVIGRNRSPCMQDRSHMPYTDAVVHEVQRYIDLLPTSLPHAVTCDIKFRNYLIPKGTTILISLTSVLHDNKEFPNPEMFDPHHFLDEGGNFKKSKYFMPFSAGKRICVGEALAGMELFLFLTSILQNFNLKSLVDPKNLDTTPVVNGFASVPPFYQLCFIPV
Calcium and integrin-binding protein 1 (Homo sapiens), sequence (Q99828 whole entry, looked up): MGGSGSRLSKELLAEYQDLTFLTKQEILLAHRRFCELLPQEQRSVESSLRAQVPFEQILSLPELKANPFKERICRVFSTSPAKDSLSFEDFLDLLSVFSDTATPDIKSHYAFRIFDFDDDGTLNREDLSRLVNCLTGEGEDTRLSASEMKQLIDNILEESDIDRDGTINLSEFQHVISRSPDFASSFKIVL
Cytochrome P450 3A4 (Homo sapiens), sequence (P08684 whole entry, looked up): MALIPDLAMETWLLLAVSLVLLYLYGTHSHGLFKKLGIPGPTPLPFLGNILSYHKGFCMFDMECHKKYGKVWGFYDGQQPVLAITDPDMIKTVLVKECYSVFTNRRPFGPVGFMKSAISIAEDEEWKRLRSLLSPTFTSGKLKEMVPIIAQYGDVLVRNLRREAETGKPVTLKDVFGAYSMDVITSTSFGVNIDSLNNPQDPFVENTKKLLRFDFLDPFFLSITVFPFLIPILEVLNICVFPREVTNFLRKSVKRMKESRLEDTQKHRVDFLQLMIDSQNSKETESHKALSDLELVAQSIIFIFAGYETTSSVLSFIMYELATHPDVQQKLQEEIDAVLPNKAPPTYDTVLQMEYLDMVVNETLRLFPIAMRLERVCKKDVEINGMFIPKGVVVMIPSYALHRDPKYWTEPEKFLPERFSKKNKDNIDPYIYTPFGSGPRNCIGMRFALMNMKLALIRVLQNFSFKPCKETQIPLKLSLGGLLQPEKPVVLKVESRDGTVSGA

| Structure (SMILES) | Potency [1] | Potency [2] | Potency [3] | Potency [4] | Potency [5] | Potency [6] |
| --- | --- | --- | --- | --- | --- | --- |
| O=C(CN1C2=NCCN2c2ccccc21)c1ccc(-c2ccccc2)cc1 | inactive | 4.77 µM (active) | inactive | 11.5 µM (active) | 6.49 µM (active) | – |
| CCOc1cn(-c2ccc(F)cc2C)nc1C(=O)Nc1ccc(Oc2ccnc3cc(OC)c(OC)cc23)c(F)c1 | inactive | inactive | inactive | 4.09 µM (active) | 4.09 µM (active) | inactive |
| O=C(N[C@H]1CCN(C(=O)c2cc(C(F)(F)F)cc(C(F)(F)F)c2)[C@H](Cc2ccc(Cl)cc2)C1)c1ccnc2ccccc12 | inactive | inactive | – | – | – | 10.7 µM (active) |
| Fc1ccc(N2CCN(CCC3OCCc4ccccc43)CC2)cc1 (stereo not given) | inactive | 1.9 µM (active) | – | – | – | – |
| FC(F)(F)c1ccc(/C=C/c2nc(COc3ccc(CCCCn4ccnn4)cc3)co2)cc1 | inactive | inactive | – | – | – | – |
| O=C(CNC(=O)c1cccc(C(F)(F)F)c1)N[C@@H]1CCN(Cc2ccc(Cl)cc2)C1 | inactive | 0.0535 µM (active) | – | – | – | – |
| CC(C)(N)c1ncc(-c2ccc(OC(F)(F)F)cc2)[nH]1 | inactive | 23.9 µM (active) | – | – | – | – |
| CCNC(=O)N1CCCN(c2ccc(C(=O)NCCc3ccc(Cl)cc3Cl)cc2NC(=O)c2cccc(Cl)c2)CC1 | inactive | 4.77 µM (active) | – | – | – | – |
| Cc1cc(F)ccc1-c1nc(NCCN=C(N)NC#N)nc2c1ccc(=O)n2-c1c(F)cccc1F | inactive | 19 µM (active) | – | – | – | – |
| CCCN(CCc1ccsc1)C1CCc2c(O)cccc2C1 (stereo not given) | inactive | 0.338 µM (active) | – | – | – | – |
| Nc1nc(O)c(C2=C3C(=Nc4ccccc43)C(=O)NCC2)[nH]1 | inactive | inactive | inactive | – | 16.3 µM (active) | – |
| O=C(NC1CCC1)c1ccc(C#Cc2cccc(F)c2)nc1 | inactive | inactive | inactive | inactive | – | inactive |
| C=CC(=O)N1CC(N2CCN(C(=O)CNc3cc(C4CC4)c(Cl)cc3O)CC2)C1 | inactive | inactive | – | – | – | – |
| CC(C)(C)c1ccc2c(c1)CC[C@H]2NC(=O)Nc1cccc2[nH]ncc12 | inactive | inactive | – | – | – | – |
| Fc1ccc(CN2CCC(Nc3ccc(C(F)(F)F)nn3)CC2)cc1F | inactive | 1.2 µM (active) | inactive | inactive | inactive | – |
| COC(=O)c1ccc2c(c1)nc(NC(=O)c1ccccc1)n2CCCc1ccccc1 | inactive | inactive | inactive | inactive | inactive | 23.9 µM (active) |
| CS(=O)(=O)Nc1ccc2oc3c(OC(F)F)ccc(C(=O)Nc4c(Cl)cncc4Cl)c3c2c1 | inactive | 12 µM (active) | – | – | – | 3.38 µM (active) |
| Cc1ccc(C)c(NC(=O)[C@@H]2CCCN2S(=O)(=O)c2cccc3cccnc23)c1 | inactive | 16.9 µM (active) | – | – | – | 6.74 µM (active) |
| CCc1cc2c(cc1CC)CC(NCC(O)c1ccc(O)c3[nH]c(=O)ccc13)C2 (stereo not given) | inactive | 9.52 µM (active) | – | – | – | inactive |

| Structure (SMILES) | Potency [1] | Potency [2] | Potency [3] | Potency [4] | Potency [5] | Potency [6] |
| --- | --- | --- | --- | --- | --- | --- |
| Nc1ncnc2c1c(-c1ccc(Cl)cc1)nn2-c1cccc(-c2cnnn2Cc2cccc(-c3ccccc3)c2)c1 | inactive | inactive | – | – | – | 0.536 µM (active) |
| O=c1cc(N2CCOCC2)nc2c3ccccc3ccn12 | inactive | 19 µM (active) | – | – | – | 15.1 µM (active) |
| Fc1ccc(-c2nc(-c3c(F)cccc3F)[nH]c2-c2ccncc2)cc1 | inactive | 2.68 µM (active) | – | – | – | inactive |
| O=C(C1CCCCC1)N(CCN1CCN(c2ccccc2O)CC1)c1ccccn1 | inactive | 10.7 µM (active) | – | – | – | 12 µM (active) |
| C[C@H]1CO[C@@H]2Cn3cc(C(=O)NCc4ccc(F)cc4F)c(=O)c(O)c3C(=O)N12 | inactive | inactive | – | – | – | inactive |
| N#Cc1ccc(COc2ccc(-c3cccc4nc(NC(=O)C5CC5)nn34)cc2)cn1 | inactive | inactive | – | – | – | 10.7 µM (active) |
| O=C(Nc1ccc(Cl)cc1)Nc1cccc(-c2cccc(N3CCCC3)n2)c1 | inactive | 6.74 µM (active) | – | – | – | 9.52 µM (active) |
| Nc1nc2c(s1)CCN(Cc1ccc(Cl)cc1)CC2 | inactive | 1.9 µM (active) | – | – | – | 15.1 µM (active) |
| O=C(N[C@@H]1CCCc2c1cnn2-c1ccc(F)cc1F)c1ccccn1 | inactive | inactive | – | – | – | 21.3 µM (active) |
| Cc1ccc(S(=O)(=O)N2CCC[C@H]2c2ccc(F)cc2)cc1 | inactive | inactive | – | – | – | inactive |
| Fc1ccc(-c2cncc(CN3CCN(c4cccc5c4OCCO5)CC3)c2)cc1 | inactive | 9.52 µM (active) | – | – | – | 10.7 µM (active) |
| CNCCCC1(c2ccccc2)OC(C)(C)c2ccccc21 (stereo not given) | inactive | 6.74 µM (active) | – | – | – | inactive |
| CC(C)c1cccc(C(C)C)c1NC(=O)Nc1ccc(Sc2ccc([N+](=O)[O-])cc2)cc1 | inactive | inactive | – | – | – | inactive |
| O=C(C(Cc1cccc(C(F)(F)F)c1)NS(=O)(=O)c1cc(F)c2c(c1)CCNC2)N1CCCC1 (stereo not given) | inactive | 13.5 µM (active) | – | – | – | 12 µM (active) |
| O=C(Nc1ccc(C(F)(F)F)cn1)N1CCN(c2ncccc2C(F)(F)F)CC1 | inactive | inactive | – | – | – | 3.01 µM (active) |
| CC(C)Nc1nc(Nc2ccccc2)nc(-c2ccccc2)n1 | inactive | inactive | – | – | – | 7.56 µM (active) |
| CCC(C)c1ccc(NC(=O)Cn2cnc3c2c(=O)n(C)c(=O)n3C)cc1 (stereo not given) | inactive | inactive | – | – | – | 12 µM (active) |
| C=C1CCN([C@H](C)[C@](O)(Cn2cncn2)c2ccc(F)cc2F)CC1 | inactive | 23.9 µM (active) | – | – | – | 0.477 µM (active) |
| O=c1[nH]c2cccc(N3CCN(Cc4ccc(-c5ccccc5)cc4)CC3)c2o1 | inactive | 8.49 µM (active) | – | – | – | 5.35 µM (active) |

| Structure (SMILES) | Potency [1] | Potency [2] | Potency [3] | Potency [4] | Potency [5] | Potency [6] |
| --- | --- | --- | --- | --- | --- | --- |
| Cc1ccnn1-c1ccc(C(=O)N2CCN(S(=O)(=O)c3ccc(Cl)c(C(F)(F)F)c3)CC2)cc1 | inactive | inactive | – | – | – | 6.74 µM (active) |
| Cc1nnc(-c2ccc(-c3ccc(C(=O)Nc4ccc(O)c(N5CCN(C)CC5)c4)cc3)c(C)c2)o1 | inactive | inactive | – | – | – | inactive |
| O=S(=O)(c1ccc(Cl)cc1)N1CCN(c2ccnc3cc(Cl)ccc23)CC1 | inactive | 8.49 µM (active) | – | – | – | 2.39 µM (active) |
| CCC[C@@]1(CCc2ccccc2)CC(O)=C([C@H](CC)c2cccc(NS(=O)(=O)c3ccc(C(F)(F)F)cn3)c2)C(=O)O1 | inactive | 6.01 µM (active) | – | – | – | 26.8 µM (active) |
| Fc1ccc2c(CCNCc3cccc(OCC(F)(F)C(F)F)c3)c[nH]c2c1 | inactive | 0.0477 µM (active) | – | – | – | 9.52 µM (active) |
| COc1ccc(S(=O)(=O)N2CCC[C@H]2C(=O)Nc2cc(C)cc(C)c2)cc1 | inactive | inactive | – | – | – | 0.674 µM (active) |
| CCCc1ccc(OCC(=O)N(Cc2nc(-c3cccnc3)no2)C(C)C)cc1 | inactive | 19 µM (active) | – | – | – | 2.13 µM (active) |
| O=c1[nH]c2ccc(C#CCN3CCC(Cc4ccccc4)CC3)cc2[nH]1 | inactive | 0.338 µM (active) | – | – | – | 7.56 µM (active) |
| CCc1cnc(N2CCC(c3nc(COc4ccc(-n5cnnn5)cc4)cs3)CC2)nc1 | inactive | inactive | – | – | – | inactive |
| CCCC(CCC)C(=O)NCc1ccc2c(cnn2-c2ccccc2OC)c1 | inactive | 13.5 µM (active) | – | – | – | 1.9 µM (active) |
| Cc1cnn(-c2ccccc2)c1NC(=O)COCc1ccccc1 | inactive | inactive | – | – | – | 10.7 µM (active) |
| Cc1cc(C(=O)Cn2cc(C#N)ccc2=O)c(C)n1Cc1ccccc1 | inactive | inactive | – | – | – | 16.9 µM (active) |
| O=C(NCCN1CCC(n2c(=O)[nH]c3ccccc32)CC1)c1cc2cc(F)ccc2[nH]1 | inactive | 15.1 µM (active) | – | – | – | 3.38 µM (active) |
| CC[C@H](C(=O)Nc1ccccc1N1CCCC1)c1ccccc1 | inactive | 9.52 µM (active) | – | – | – | 7.56 µM (active) |
| O=C(NCC(=O)N1CCCC1)Nc1ccc2cnccc2c1 | inactive | 12 µM (active) | – | – | – | inactive |
| CC#C[C@@H](CC(=O)O)c1ccc(OCc2ccc(CN3CCC4(C=Cc5ccccc54)CC3)s2)cc1 | inactive | 15.1 µM (active) | – | – | – | 23.9 µM (active) |
| O=C(O)c1ccc(S(=O)(=O)N(Cc2ccc(OC(F)(F)F)cc2)c2ncc(C(F)(F)F)cc2Cl)cc1 | inactive | inactive | – | – | – | 23.9 µM (active) |
| CC(C)c1cc2c(N3CCN(C4=NCC(C)(C)S4)CC3)ncnc2s1 | inactive | 3.01 µM (active) | – | – | – | inactive |
| O=C(NCCN1CCN(c2cccc3ccc(O)cc23)CC1)c1ccc(F)cc1 | inactive | 0.0425 µM (active) | – | – | – | 0.601 µM (active) |
